IMPase cell inh – qHTS Assay for Identifying the Cell-Membrane Permeable IMPase Inhibitors. Inositol monophosphatase 1 (Rattus norvegicus), P97697. CHO-M1 cells, IP1 accumulation, HTRF TR-FRET ratio. inhibition (IP1 accumulation), % at 46.1 µM. 120,000 tested, under 10 active. AID 901, 2007; active means well fitted curve in the direction sought with a large enough effect in the signal ratio, not every such curve was filed as active; inconclusive means small, poorly fitted or top-dose-only effect, or a change in a side signal; inactive means no such curve, though single readings can be large or run the other way; the % refers to the signal ratio;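 further: cells stimulated with carbachol in lithium chloride buffer; higher means more IMPase inhibition seen as more IP1 and lower FRET ratio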
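Elevated IP1 in lysates lowers TR-FRET signal (665/620 ratio and 620 channel reported). Cells were CHO-M1, given carbachol (50 uM as added) plus 50mM LiCl, pH 7.4, 30 min, 37C; compounds titrated up to 46 uM; AC50 by Hill equation.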
HTT ATP protect – qHTS Multiplex Assay to Identify Dual Action Probes in a Cell Model of Huntington: Cytoprotection (ATP) | Potency, µM (top dose mostly 56.4 µM), most hits filed as activators | 230,000 compounds, 0.14% hits | PC12 HTT-Q103 induced, cytoprotection, ATP luminescence, 40 h; further: nearly all actives have a fitted effect of over 45% in size
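Huntington model: PC12 line, ecdysone-inducible HTTQ103 exon1–GFP, tebufenozide 100 nM. Test articles in a dose series. Endpoint luminescence from cellular ATP.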
HttQ103 aggreg – qHTS Multiplex Assay to Identify Dual Action Probes in a Cell Model of Huntington: Aggregate Formation (GFP) | PC12 HttQ103-GFP aggregates, Acumen cytometry, 40 h | Potency, µM (titrated, usually from 46.1 µM), actives largely listed as inhibitors | 220,000 compounds, 1.1% hits | AID 1688, 2009; further: nearly all actives have a fitted effect of over 60% in size
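PC12/HTTQ103-GFP, ecdysone-inducible; teb 100 nM; cpd qHTS titration; GFP aggregates read on laser cytometer, Ex 488/Em 500-530 nm.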
HPGD block – qHTS Assay for Inhibitors of HPGD (15-Hydroxyprostaglandin Dehydrogenase); purified HPGD, NADH fluorescence kinetic, PGE2 substrate; Potency, µM, actives largely listed as inhibitors; 150,000 compounds, 4.3% hits; active means well fitted inhibition curve with a large enough effect, not every such curve was filed as active; inconclusive means small, poorly fitted or top-dose-only effect, or another doubt; inactive means no such curve, though single readings can be large or run the other way
Target sequence (P15428 whole entry, looked up): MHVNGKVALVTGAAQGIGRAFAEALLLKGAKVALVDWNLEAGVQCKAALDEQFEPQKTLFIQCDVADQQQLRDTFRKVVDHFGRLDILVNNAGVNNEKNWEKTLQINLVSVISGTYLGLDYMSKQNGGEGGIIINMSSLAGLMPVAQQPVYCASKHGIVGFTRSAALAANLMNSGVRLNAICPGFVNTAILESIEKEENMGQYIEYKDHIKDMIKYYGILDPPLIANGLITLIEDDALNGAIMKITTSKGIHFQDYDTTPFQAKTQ
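20 nM HPGD preincubated 15 min at room temperature with compound in 50 mM Tris-HCl pH 8, 0.01% Tween 20. Started with 1 mM NAD+ and 30 uM prostaglandin E2; NADH fluorescence (360/450 nm) read 5 times over 30-s intervals, last minus first.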
ALDH1A1 inh-1 – qHTS Assay for Inhibitors of Aldehyde Dehydrogenase 1 (ALDH1A1). Aldehyde dehydrogenase 1A1 (Homo sapiens), P00352. Purified ALDH1A1, NADH fluorescence, propionaldehyde substrate. Potency, µM (titrated, usually from 75.3 µM), usual class: inhibitors. 220,000 compounds, 7.3% hits; active means well fitted inhibition curve with a large enough effect, not every such curve was filed as active; inconclusive means small, poorly fitted or top-dose-only effect, or another doubt; inactive means no such curve, though single readings can be large or run the other way
IMPase Li cell – qHTS Assay for Identifying the Cell-Membrane Permeable IMPase Inhibitors: Potentiation with Lithium; 210,000 compounds, 0.35% hits; Potency, µM (titrated, usually from 59.4 µM), most hits filed as inhibitors; CHO-M1 cells, IP1 TR-FRET (IP-One), carbachol + lithium; AID 1457, 2008;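 further: IP1 builds up when IMPase is blocked and the TR-FRET signal falls; nearly all actives have a fitted effect of over 50% in size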
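CHO cells stably expressing M1 receptor (2000/well) were cultured 16–30 h, then exposed to compounds with a small lithium addition for 30 min at 37C. IP1 was measured by TR-FRET competition; AC50 from Hill fits.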
HPGD inh conf – Confirmation qHTS Assay for Inhibitors of HPGD (15-Hydroxyprostaglandin Dehydrogenase); shares compounds with HPGD block; recombinant HPGD, NADH fluorescence, PGE2 substrate; Potency, µM (series often up to 57.1 µM), hits mostly inhibitors; 90 compounds, 90% hits; AID 2429, 2010; calls by dose curve
ALDH1A1 inh-2 – Inhibitors of Aldehyde Dehydrogenase 1 (ALDH1A1): Followup Confirmation and Counterscreen; purified ALDH1A1, NADH fluorescence, propionaldehyde/NAD+; shares compounds with ALDH1A1 inh-1; Potency, µM (series often up to 57.1 µM), hits mostly inhibitors; 90 compounds, 90% hits; calls by dose curve
Large screens that a line does not name were inactive (follow-up assays come after a bar, where shown); ! = not active in a repeat. Only some compounds are listed: those with a hit (about 9.4% of all), similar ones and a draw of the others. Unless noted, the call rests on the fitted dose curve; in most records, active means well fitted curve in the direction sought with a large enough effect; inconclusive means small, poorly fitted or top-dose-only effect, or another doubt; inactive means no such curve, though single readings can be large; an effect the other way counts as inactive or inconclusive.

CC(=O)Nc1ccccc1OP1(=O)COc2ccccc2OC1	IMPase cell inh inconclusive | HPGD inh conf inactive
COc1ccc2c(c1)CCC1C2CC[C@@]2(C)C1CC[C@@H]2NCCCCCCN1C(=O)C=CC1=O (stereo not given in full)	ALDH1A1 inh-1 0.501µM (no result: IMPase cell inh, HTT ATP protect, HttQ103 aggreg) | ALDH1A1 inh-2 5.01µM
CC(=O)Nc1ccccc1C(=O)OCC(=O)c1ccccc1Cl	none (no result: IMPase cell inh, HTT ATP protect)
CC1Cc2c(cnc3c2CN(C)CC3)CO1 (stereo not given)	none (no result: IMPase cell inh, HttQ103 aggreg, HPGD block, IMPase Li cell)
Clc1cncc(N2CCNCC2)n1	HTT ATP protect 0.159µM!, HPGD block inconclusive (no result: HttQ103 aggreg)
CCCN(CCC)[C@@H]1CCc2c(F)ccc(O)c2C1	none (no result: IMPase cell inh, HTT ATP protect, HttQ103 aggreg)
Cc1ccc(-c2nc(N3CCOCC3)s[n+]2-c2ccccc2)cc1	HPGD block 0.159µM, ALDH1A1 inh-1 2.51µM (no result: IMPase cell inh, HTT ATP protect) | HPGD inh conf 3.16µM
C=CCn1c(=O)c(C=Nc2c(OC)cccc2[N+](=O)[O-])c(O)n(CCCC)c1=O	ALDH1A1 inh-1 12.6µM (no result: IMPase cell inh)
